How the values were obtained:
Assay in all cases: log2 ratio of Biotin-Ahx-Ub-VS probe labelling (fragment/DMSO); higher = less target engagement (more negative = stronger competition), active = hit call of the paper (q ≤ 0.05, log2 ratio ≤ -1)
Conditions in all cases: compound concentration: 200 uM; treatment time: 3 h
USP16 = USP16 (UniProt Q9Y5T5)
Procedure, shortened: (§1)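 Labelled DUBs from HEK293T lysate were NeutrAvidin-enriched, digested with LysC and trypsin, and run by diaPASEF LC-MS/MS. Before that, each 495 µg sample in Tris/CHAPS/IGEPAL buffer with protease inhibitors was treated in triplicate with fragment at 200 µM or vehicle for 3 h, then with Biotin-Ahx-Ub-VS at 0.5 µM final for 1 h. Values are average log2 ratios of fragment over vehicle by unpaired t-test, based on global-median-normalised Spectronaut label-free quantities from proteins with ≥2 unique peptides.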

USP19 = target: T1, USP19 (UniProt O94966)
T1 sequence (whole entry): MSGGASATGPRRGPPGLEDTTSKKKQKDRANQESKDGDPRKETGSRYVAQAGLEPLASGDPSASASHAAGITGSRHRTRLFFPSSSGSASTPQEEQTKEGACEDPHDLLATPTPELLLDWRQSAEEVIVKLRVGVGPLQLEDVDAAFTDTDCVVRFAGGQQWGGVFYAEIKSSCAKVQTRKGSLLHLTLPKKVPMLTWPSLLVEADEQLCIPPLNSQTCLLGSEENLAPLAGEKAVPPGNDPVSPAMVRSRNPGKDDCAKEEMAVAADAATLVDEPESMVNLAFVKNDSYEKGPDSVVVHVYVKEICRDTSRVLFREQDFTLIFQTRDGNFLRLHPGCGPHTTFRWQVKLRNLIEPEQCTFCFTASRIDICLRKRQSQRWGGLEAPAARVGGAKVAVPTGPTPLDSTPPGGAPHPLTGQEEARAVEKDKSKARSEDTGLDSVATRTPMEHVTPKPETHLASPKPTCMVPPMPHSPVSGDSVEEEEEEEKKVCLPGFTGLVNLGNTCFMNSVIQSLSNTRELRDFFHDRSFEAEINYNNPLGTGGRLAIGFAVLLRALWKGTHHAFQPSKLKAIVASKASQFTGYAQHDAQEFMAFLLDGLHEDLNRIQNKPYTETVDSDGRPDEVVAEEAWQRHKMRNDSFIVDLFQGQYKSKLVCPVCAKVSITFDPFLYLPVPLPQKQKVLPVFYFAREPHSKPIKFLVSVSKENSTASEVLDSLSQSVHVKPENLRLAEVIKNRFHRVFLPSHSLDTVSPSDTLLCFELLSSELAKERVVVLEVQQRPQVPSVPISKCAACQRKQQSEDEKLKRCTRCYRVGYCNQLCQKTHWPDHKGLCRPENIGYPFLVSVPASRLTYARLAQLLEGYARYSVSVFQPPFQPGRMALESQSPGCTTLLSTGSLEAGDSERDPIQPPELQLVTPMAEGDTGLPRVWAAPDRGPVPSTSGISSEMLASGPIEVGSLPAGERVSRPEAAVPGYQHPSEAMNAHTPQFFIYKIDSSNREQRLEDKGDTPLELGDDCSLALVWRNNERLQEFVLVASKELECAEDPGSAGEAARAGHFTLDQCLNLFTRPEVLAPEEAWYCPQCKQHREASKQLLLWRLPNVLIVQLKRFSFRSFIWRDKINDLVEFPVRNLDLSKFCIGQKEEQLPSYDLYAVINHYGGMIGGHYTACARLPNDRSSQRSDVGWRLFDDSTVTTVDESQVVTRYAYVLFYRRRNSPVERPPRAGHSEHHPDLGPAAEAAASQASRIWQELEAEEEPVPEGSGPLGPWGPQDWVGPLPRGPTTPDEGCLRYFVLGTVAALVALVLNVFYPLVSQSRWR
Procedure, shortened: as §1

USP24 = USP24 (UniProt Q9UPU5)
Sequence of USP24 (Q9UPU5 whole entry): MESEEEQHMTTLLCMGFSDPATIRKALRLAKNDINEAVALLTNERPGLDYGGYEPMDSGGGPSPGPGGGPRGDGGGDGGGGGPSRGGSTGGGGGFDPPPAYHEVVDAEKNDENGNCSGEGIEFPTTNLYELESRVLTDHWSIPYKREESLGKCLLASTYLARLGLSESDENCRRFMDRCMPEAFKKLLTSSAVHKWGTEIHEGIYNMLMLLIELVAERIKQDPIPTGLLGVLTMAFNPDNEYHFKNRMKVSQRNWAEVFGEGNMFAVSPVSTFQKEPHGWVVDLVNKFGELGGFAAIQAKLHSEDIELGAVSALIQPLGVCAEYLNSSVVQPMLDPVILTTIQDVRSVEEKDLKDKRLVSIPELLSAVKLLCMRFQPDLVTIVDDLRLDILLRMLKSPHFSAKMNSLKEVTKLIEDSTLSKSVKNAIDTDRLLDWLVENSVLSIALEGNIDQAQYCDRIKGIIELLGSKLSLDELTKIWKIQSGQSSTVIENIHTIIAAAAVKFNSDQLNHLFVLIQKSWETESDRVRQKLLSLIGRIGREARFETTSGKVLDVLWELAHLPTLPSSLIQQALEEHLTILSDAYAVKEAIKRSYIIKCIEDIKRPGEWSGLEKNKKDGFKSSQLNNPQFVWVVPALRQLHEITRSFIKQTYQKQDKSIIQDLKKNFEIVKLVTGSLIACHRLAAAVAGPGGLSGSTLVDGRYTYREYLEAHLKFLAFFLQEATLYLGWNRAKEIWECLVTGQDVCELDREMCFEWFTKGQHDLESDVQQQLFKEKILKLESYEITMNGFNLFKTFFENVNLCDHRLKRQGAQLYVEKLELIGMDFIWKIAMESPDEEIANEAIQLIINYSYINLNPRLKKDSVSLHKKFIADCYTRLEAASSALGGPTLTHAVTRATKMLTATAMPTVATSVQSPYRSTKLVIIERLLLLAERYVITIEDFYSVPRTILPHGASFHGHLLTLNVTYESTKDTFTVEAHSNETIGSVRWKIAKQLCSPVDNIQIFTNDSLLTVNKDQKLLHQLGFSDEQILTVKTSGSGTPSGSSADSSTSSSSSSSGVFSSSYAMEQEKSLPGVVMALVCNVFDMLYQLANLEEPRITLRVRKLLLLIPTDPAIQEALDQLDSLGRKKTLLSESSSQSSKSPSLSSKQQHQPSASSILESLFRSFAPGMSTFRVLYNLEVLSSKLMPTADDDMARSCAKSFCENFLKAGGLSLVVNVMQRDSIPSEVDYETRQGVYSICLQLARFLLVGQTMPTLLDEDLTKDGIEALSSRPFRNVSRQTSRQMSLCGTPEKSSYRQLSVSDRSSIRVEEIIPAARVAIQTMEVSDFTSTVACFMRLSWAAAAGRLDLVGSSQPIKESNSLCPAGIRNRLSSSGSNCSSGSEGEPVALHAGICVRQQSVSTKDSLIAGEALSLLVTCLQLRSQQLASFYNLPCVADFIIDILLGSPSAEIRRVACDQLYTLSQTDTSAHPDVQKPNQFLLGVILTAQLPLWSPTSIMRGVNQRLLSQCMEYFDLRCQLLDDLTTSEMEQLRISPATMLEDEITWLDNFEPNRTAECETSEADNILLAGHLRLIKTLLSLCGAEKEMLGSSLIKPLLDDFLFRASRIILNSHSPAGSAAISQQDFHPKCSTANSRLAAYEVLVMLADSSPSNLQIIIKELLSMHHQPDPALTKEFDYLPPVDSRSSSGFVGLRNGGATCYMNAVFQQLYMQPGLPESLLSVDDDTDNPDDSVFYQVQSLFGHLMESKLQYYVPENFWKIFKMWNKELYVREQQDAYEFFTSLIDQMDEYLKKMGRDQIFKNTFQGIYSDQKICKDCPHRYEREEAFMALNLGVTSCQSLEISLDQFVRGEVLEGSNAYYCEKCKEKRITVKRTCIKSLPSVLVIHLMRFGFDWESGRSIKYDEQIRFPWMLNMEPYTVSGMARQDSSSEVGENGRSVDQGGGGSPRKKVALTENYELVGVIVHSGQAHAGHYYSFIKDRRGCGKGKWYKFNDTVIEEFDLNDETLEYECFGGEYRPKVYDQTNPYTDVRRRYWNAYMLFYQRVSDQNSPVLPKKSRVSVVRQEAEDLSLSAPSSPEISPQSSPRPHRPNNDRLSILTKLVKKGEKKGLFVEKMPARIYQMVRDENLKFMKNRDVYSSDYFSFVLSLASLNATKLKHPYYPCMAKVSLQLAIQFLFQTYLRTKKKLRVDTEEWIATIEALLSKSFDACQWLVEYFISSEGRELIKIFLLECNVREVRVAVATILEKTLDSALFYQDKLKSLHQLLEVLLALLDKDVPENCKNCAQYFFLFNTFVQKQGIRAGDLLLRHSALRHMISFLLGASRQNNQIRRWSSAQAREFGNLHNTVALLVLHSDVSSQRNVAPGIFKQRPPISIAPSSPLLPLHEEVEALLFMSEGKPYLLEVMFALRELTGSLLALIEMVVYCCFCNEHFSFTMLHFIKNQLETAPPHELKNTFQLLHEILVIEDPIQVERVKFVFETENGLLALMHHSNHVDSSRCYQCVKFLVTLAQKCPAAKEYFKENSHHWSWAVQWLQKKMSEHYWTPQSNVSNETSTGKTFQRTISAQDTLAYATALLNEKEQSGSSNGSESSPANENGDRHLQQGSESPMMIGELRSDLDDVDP
Procedure, shortened: as §1

USP25 = target: T2, USP25 (UniProt Q9UHP3)
T2 sequence (whole entry): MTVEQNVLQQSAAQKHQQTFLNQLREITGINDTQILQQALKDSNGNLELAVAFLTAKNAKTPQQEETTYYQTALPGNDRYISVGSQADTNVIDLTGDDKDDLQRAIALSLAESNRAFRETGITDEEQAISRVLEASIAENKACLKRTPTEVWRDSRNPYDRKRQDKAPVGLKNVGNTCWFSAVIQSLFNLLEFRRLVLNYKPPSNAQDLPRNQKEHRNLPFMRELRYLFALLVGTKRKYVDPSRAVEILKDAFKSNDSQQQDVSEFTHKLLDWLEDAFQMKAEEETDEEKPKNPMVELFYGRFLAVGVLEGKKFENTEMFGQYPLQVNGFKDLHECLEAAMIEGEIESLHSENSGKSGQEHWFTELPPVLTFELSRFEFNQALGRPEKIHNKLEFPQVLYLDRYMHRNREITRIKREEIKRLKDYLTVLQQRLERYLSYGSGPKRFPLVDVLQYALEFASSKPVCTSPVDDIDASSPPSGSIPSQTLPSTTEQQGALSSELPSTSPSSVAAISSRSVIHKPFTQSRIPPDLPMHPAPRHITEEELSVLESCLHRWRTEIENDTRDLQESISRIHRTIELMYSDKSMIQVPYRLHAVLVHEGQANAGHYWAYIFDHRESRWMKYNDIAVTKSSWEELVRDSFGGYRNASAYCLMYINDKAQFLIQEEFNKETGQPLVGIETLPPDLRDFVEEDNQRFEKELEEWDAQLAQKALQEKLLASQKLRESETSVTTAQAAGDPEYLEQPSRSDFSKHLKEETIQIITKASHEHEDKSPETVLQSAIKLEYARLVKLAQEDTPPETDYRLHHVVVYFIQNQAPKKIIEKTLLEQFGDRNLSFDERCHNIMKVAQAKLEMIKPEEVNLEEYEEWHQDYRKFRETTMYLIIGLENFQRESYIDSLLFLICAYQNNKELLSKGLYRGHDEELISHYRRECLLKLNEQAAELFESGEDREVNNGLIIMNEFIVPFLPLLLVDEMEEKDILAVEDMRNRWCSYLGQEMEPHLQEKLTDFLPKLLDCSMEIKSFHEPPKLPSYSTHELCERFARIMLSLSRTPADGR
Procedure, shortened: as §1

USP28 = target: T3, USP28 (UniProt Q96RU2)
T3 sequence (whole entry): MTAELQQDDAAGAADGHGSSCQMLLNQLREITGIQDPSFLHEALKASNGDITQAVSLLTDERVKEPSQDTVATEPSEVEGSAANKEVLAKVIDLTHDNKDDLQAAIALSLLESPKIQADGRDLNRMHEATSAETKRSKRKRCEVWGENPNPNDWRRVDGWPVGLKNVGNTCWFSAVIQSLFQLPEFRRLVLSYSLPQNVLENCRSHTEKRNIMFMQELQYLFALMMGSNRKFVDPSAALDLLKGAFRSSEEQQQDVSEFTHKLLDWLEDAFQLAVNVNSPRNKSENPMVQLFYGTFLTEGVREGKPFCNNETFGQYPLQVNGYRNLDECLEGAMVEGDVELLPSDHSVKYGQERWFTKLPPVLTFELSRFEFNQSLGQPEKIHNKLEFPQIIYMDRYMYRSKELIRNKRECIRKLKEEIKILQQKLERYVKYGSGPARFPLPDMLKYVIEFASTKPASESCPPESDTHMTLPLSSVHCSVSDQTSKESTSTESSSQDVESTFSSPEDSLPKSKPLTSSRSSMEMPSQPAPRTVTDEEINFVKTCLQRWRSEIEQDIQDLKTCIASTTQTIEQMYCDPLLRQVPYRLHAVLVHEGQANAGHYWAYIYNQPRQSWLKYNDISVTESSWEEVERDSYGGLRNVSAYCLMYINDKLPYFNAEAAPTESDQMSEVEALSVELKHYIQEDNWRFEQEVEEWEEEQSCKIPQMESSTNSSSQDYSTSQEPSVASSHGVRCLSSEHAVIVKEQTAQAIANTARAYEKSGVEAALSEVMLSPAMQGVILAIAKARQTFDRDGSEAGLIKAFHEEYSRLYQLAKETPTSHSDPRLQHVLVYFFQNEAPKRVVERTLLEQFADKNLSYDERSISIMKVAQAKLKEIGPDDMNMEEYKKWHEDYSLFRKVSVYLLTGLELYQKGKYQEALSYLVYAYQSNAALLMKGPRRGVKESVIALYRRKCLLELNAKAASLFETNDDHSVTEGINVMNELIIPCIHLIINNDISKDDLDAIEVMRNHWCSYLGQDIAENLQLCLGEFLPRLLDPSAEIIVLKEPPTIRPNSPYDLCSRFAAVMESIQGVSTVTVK
Procedure, shortened: as §1

Measured: log2 ratio of Biotin-Ahx-Ub-VS probe labelling

Sequence of USP16 (Q9Y5T5 whole entry, looked up, the tested form may be a part): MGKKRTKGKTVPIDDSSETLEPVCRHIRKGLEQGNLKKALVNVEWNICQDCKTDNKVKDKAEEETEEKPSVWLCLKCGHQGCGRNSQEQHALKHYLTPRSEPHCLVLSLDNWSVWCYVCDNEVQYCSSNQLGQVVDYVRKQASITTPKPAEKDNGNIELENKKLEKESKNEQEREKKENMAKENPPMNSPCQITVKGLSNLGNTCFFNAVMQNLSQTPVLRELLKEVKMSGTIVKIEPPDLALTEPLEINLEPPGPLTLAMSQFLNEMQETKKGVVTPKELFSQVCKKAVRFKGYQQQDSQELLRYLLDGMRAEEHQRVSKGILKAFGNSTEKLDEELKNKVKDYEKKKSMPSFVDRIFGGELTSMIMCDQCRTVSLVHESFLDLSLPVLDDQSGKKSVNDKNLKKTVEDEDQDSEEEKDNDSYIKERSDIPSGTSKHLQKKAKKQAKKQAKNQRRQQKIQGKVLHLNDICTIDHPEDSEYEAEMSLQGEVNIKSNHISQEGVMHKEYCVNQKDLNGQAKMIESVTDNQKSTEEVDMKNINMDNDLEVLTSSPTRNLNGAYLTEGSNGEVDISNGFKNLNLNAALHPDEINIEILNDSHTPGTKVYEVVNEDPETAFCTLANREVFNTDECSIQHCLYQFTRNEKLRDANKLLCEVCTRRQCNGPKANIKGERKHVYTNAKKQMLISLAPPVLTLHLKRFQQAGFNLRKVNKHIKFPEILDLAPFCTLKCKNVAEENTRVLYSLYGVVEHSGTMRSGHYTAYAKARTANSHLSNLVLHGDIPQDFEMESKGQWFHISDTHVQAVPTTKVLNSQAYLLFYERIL

O=C(CCl)NCCC1=CCCCC1
inactive: USP16 -0.0314 | USP19 -0.00951 | USP24 -0.0898 | USP25 -0.223 | USP28 -0.444
